In PubChem BioAssay (EPA / NIEHS) one finds outcome and AC50 data, which are given here for nine compounds.

As a reminder, the AC50 is the concentration at which the activity in the assay is half-maximal.

Results filed as inconclusive are left out. Activity calls are given as the source filed them. Rule for the calls, unless noted: active = hit-call score of the fitted dose curve at least 0.9, where 1 is the maximum; inconclusive = response in the unintended direction; inactive = score below 0.9.

The target in experiment [1] is human Peroxisome Proliferator-activated Receptor alpha (PPARa), PPARA (gene 5465) (UniProt Q07869). Nature of the experiment: ATG_PPARa_TRANS: Attagene TRANS-FACTORIAL HepG2 Assay for human Peroxisome Proliferator-activated Receptor alpha (PPARa) (AID 2283001).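 For AC50: potency for gain of reporter signal over DMSO so agonist or activator.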 The gist of the method:
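HepG2 cells transiently transfected with multiplexed GAL4-UAS reporters driven by exogenous chimeric NR-Gal4 proteins; reporter mRNA measured after 24 h dosing. Read-out by RT-PCR, 6-FAM labelling, HpaI digestion and capillary electrophoresis; gain of signal versus DMSO.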

Read-out in experiment [2]: Intercellular Adhesion Molecule 1 (ICAM1), ICAM1 (gene 3383)
Nature of the experiment: BSK_3C_ICAM1: BioMAP Diversity Plus: 3C Assay for Intercellular Adhesion Molecule 1 (ICAM1) Biomarker Activity (AID 2283003; active = hit-call score of the fitted dose curve at least 0.9, where 1 is the maximum; inactive = score below 0.9). Conditions: primary human endothelial cells (HUVEC); actives raise or lower the signal. An outline of the steps: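 ICAM-1 levels measured by ELISA after HUVEC cultures in the 3C system had been dosed for 24 h. Gain or loss of signal relative to DMSO was fitted in both directions.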

Experiment [3] in a line: BSK_3C_Proliferation: Cell Proliferation Assessment in the BioMAP Diversity Plus: 3C Assay (AID 2283006; active = hit-call score of the fitted dose curve at least 0.9, where 1 is the maximum; inactive = score below 0.9). Particulars: primary human endothelial cells (HUVEC). The gist of the method: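 Read-out is total protein by SRB absorbance at 560 nm, taken as a proxy for relative cell number. Primary human umbilical vein endothelium cultured below confluence was dosed for 48 h, TCA-fixed and SRB-stained; curves were fitted bidirectionally versus DMSO.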

Experiment [4] has as its target Nuclear receptor subfamily 1 group I member 2 (Homo sapiens) (UniProt O75469). As to the kind of experiment: ATG_PXR_TRANS: Attagene TRANS-FACTORIAL HepG2 Assay for human Pregnane X Receptor (PXR) (AID 2283008). The gist of the method: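 Read-out is fluorescence of labelled reporter cDNA fragments separated by capillary electrophoresis after RT-PCR and HpaI digestion. Source: HepG2 cells carrying PXR-GAL4/UAS reporter constructs, treated 24 h; activity fitted upward relative to DMSO.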

Experiment [5] has as its target human RAR-related Orphan Receptor gamma (RORg), RORC (gene 6097) (UniProt P51449). As to the kind of experiment: ATG_RORg_TRANS: Attagene TRANS-FACTORIAL HepG2 Assay for human RAR-related Orphan Receptor gamma (RORg) (AID 2283011). The gist of the method: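 HepG2 cells transiently transfected with GAL4-UAS reporter units and chimeric RORg-Gal4 construct; after 24 h chemical exposure, reporter mRNA measured by RT-PCR with fluorescent capillary electrophoresis, gain of signal fitted against DMSO.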

Experiment [6] addresses Retinoic acid receptor RXR-alpha (Homo sapiens) (UniProt P19793). Nature of the experiment: ATG_RXRa_TRANS: Attagene TRANS-FACTORIAL HepG2 Assay for human Retinoid X Receptor alpha (RXRa) (AID 2283012). An outline of the steps: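 Transient transfection of human HepG2 with multiple GAL4-UAS reporter constructs; 24 h compound exposure; total RNA isolated, reverse-transcribed, PCR-amplified, 6-FAM labelled, HpaI-cut, resolved by capillary electrophoresis. Positive-direction fit versus DMSO.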

The target in experiment [7] is human Retinoid X Receptor beta (RXRb), RXRB (gene 6257) (UniProt P28702). Nature of the experiment: ATG_RXRb_TRANS: Attagene TRANS-FACTORIAL HepG2 Assay for human Retinoid X Receptor beta (RXRb) (AID 2283013). An outline of the steps: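 Transfect HepG2 with GAL4-UAS multi-reporter constructs (chimeric NR-Gal4, TRANS format); dose compound 24 h; isolate RNA, RT-PCR, FAM primer extension, HpaI digest; quantify by capillary electrophoresis; positive direction vs DMSO.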
Sequence of human Retinoid X Receptor beta (RXRb), RXRB (gene 6257) (P28702 whole entry, looked up, the tested form may be a part): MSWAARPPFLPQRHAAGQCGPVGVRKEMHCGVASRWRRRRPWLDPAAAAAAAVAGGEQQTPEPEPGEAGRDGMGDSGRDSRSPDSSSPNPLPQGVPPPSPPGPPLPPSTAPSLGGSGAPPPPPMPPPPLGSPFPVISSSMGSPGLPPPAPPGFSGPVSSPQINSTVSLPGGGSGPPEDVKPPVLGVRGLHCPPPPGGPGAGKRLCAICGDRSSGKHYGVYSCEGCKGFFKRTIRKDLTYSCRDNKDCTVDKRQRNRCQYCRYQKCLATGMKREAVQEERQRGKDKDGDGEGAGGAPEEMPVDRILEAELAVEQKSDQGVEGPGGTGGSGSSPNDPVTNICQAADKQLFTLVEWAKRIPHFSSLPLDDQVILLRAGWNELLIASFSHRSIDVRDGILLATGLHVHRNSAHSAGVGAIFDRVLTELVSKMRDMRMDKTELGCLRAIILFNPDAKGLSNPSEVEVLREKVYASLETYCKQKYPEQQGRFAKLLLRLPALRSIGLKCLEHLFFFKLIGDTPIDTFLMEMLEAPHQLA

Read-out in experiment [8]: E-selectin (Homo sapiens) (UniProt P16581)
As to the kind of experiment: BSK_3C_Eselectin: BioMAP Diversity Plus: 3C Assay for Eselectin Biomarker Activity (AID 2283015; active = hit-call score of the fitted dose curve at least 0.9, where 1 is the maximum; inactive = score below 0.9;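 note: cell surface E-selectin protein quantified by ELISA 24 h after dosing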). Conditions: primary human endothelial cells (HUVEC); actives raise or lower the signal. An outline of the steps: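 Primary human umbilical vein endothelial cells (3C system), read 24 h after compound addition; E-selectin measured by ELISA. Bidirectional curve fitting against DMSO baseline; cytotoxicity by parallel SRB total-protein staining.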

Read-out in experiment [9]: Interleukin-1 alpha (IL1a), IL1A (gene 3552)
Nature of the experiment: BSK_BE3C_IL1a: BioMAP Diversity Plus: BE3C Assay for Interleukin-1 alpha (IL1a) Biomarker Activity (AID 2283016; active = hit-call score of the fitted dose curve at least 0.9, where 1 is the maximum; inactive = score below 0.9). Particulars: primary human bronchial epithelial cells; actives raise or lower the signal. An outline of the steps:
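BE3C primary human bronchial epithelium; cpd 24 h; IL-1a by ELISA; bidirectional fit vs DMSO; parallel SRB (0.1% SRB, 10% TCA fix, 560 nm) for cytotoxicity.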

Read-out in experiment [10]: Monocyte Chemoattractant Protein-1 (MCP1), CCL2 (gene 6347)
As to the kind of experiment: BSK_3C_MCP1: BioMAP Diversity Plus: 3C Assay for Monocyte Chemoattractant Protein-1 (MCP1) Biomarker Activity (AID 2283017; active = hit-call score of the fitted dose curve at least 0.9, where 1 is the maximum; inactive = score below 0.9). Conditions: primary human endothelial cells (HUVEC); actives raise or lower the signal. The gist of the method:
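Human umbilical vein endothelial cells (3C system) exposed to chemicals for 24 h; MCP-1 quantified by ELISA against the DMSO baseline with bidirectional fitting, and parallel SRB staining used to assess cytotoxicity.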

Read-out in experiment [11]: Monocyte Chemoattractant Protein-1 (MCP1), CCL2 (gene 6347)
Nature of the experiment: BSK_4H_MCP1: BioMAP Diversity Plus: 4H Assay for Monocyte Chemoattractant Protein-1 (MCP1) Biomarker Activity (AID 2283018; active = hit-call score of the fitted dose curve at least 0.9, where 1 is the maximum; inactive = score below 0.9). Particulars: primary human endothelial cells (HUVEC); actives raise or lower the signal. An outline of the steps:
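ELISA read-out of MCP-1 from human vascular endothelial primary cells taken at 24 hours after compound exposure. Activity was fitted in both directions relative to DMSO, which served as negative control.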

Read-out in experiment [12]: Human Leukocyte Antigen - DR isotype (HLADR), HLA-DRA (gene 3122)
Nature of the experiment: BSK_3C_HLADR: BioMAP Diversity Plus: 3C Assay for Human Leukocyte Antigen - DR isotype (HLADR) Biomarker Activity (AID 2283019; active = hit-call score of the fitted dose curve at least 0.9, where 1 is the maximum; inactive = score below 0.9;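 for outcome: ELISA of cell-surface HLA-DR on HUVEC 24 h after dosing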). Particulars: primary human endothelial cells (HUVEC); actives raise or lower the signal. An outline of the steps:
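HUVEC monoculture, HLA-DR measured by ELISA 24 h after chemical dosing. Fitted bidirectionally against DMSO baseline; parallel SRB staining assessed cytotoxicity, with 3C proliferation read by SRB at 48 h.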

Read-out in experiment [13]: Interleukin-8 (IL8), CXCL8 (gene 3576)
As to the kind of experiment: BSK_3C_IL8: BioMAP Diversity Plus: 3C Assay for Interleukin-8 (IL8) Biomarker Activity (AID 2283020; active = hit-call score of the fitted dose curve at least 0.9, where 1 is the maximum; inactive = score below 0.9). Conditions: primary human endothelial cells (HUVEC); actives raise or lower the signal. The gist of the method: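 ELISA read-out of IL-8 from human umbilical vein endothelium, measured 24 h after chemical dosing. Activity is expressed relative to DMSO negative control, with both increases and decreases fitted.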

The target of experiment [14] is human Peroxisome Proliferator-activated Receptor delta (PPARd), PPARD (gene 5467) (UniProt Q03181). As to the kind of experiment: ATG_PPARd_TRANS: Attagene TRANS-FACTORIAL HepG2 Assay for human Peroxisome Proliferator-activated Receptor delta (PPARd) (AID 2283002). The gist of the method: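 Read-out: reporter mRNA induction, quantified by fluorescent RT-PCR products resolved by capillary electrophoresis. Human HepG2 liver cells carried transiently transfected Gal4-UAS reporter constructs with chimeric NR-Gal4 fusions. Cells were dosed for 24 h; DMSO served as baseline.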

Experiment [15] has as its target human Thyroid Receptor alpha (THRa1), THRA (gene 7067) (UniProt P10827). As to the kind of experiment: ATG_THRa1_TRANS: Attagene TRANS-FACTORIAL HepG2 Assay for human Thyroid Receptor alpha (THRa1) (AID 2283014). The gist of the method: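 HepG2 cells transiently transfected with chimeric NR-Gal4 and GAL4-UAS reporter units, dosed 24 h. Reporter mRNA quantified by RT-PCR, fluorescent labeling, HpaI digestion and capillary electrophoresis; gain-of-signal fit versus DMSO.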

The target in experiment [16] is Peroxisome proliferator-activated receptor gamma (Homo sapiens) (UniProt P37231). As to the kind of experiment: ATG_PPARg_TRANS: Attagene TRANS-FACTORIAL HepG2 Assay for human Peroxisome Proliferator-activated Receptor-gamma (PPARg) (AID 2283007). The gist of the method:
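Transient transfection of HepG2 with GAL4-UAS-driven reporter units; chemical dosing 24 h; total RNA → oligo(dT) RT → PCR with reporter primers → 6-FAM primer extension → HpaI digest 2 h 37 C → capillary electrophoresis. Positive direction vs DMSO.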

Experiment [17] addresses human Retinoic Acid Receptor beta (RARb), RARB (gene 5915) (UniProt P10826). Nature of the experiment: ATG_RARb_TRANS: Attagene TRANS-FACTORIAL HepG2 Assay for human Retinoic Acid Receptor beta (AID 2283004). An outline of the steps: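 HepG2 cells were transiently transfected with GAL4-UAS reporter units that report activity of exogenous chimeric NR-Gal4 proteins, then exposed to compound for 24 h. Reporter mRNA was quantified by RT-PCR with capillary electrophoresis fluorescence, as gain of signal over DMSO.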

Experiment [18] addresses human RAR-related Orphan Receptor beta (RORb), RORB (gene 6096) (UniProt Q92753). As to the kind of experiment: ATG_RORb_TRANS: Attagene TRANS-FACTORIAL HepG2 Assay for human RAR-related Orphan Receptor beta (RORb) (AID 2283010). The gist of the method:
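Readout is reporter-gene mRNA induction, detected as fluorescence after RT-PCR and capillary electrophoresis, fitted for gain of signal against DMSO controls. Transiently transfected HepG2 liver cells carrying GAL4-UAS reporter constructs were treated for 24 hours.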

Experiment [19] concerns the target human Retinoic Acid Receptor gamma (RARg), RARG (gene 5916) (UniProt P13631). Nature of the experiment: ATG_RARg_TRANS: Attagene TRANS-FACTORIAL HepG2 Assay for human Retinoic Acid Receptor gamma (RARg) (AID 2283009). The gist of the method: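 Transient transfection of HepG2 with multi-reporter constructs, then 24 h chemical treatment. Total RNA isolated, reverse-transcribed, PCR-amplified, fluorescently labelled and resolved by capillary electrophoresis; activity scored as mRNA induction versus DMSO.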

Sequence of Nuclear receptor subfamily 1 group I member 2 (Homo sapiens) (O75469 whole entry, looked up, the tested form may be a part): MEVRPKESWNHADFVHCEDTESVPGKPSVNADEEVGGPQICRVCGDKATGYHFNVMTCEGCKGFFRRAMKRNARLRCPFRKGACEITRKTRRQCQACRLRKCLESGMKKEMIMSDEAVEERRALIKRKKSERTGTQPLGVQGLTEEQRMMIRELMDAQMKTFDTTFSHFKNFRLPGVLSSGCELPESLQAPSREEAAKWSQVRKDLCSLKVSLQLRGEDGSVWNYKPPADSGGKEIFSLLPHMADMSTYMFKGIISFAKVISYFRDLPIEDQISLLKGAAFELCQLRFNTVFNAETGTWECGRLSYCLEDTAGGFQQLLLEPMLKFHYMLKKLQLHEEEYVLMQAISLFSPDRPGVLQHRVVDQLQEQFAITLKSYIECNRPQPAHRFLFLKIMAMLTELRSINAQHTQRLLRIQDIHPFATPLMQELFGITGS
Sequence of human Thyroid Receptor alpha (THRa1), THRA (gene 7067) (P10827 whole entry, looked up, the tested form may be a part): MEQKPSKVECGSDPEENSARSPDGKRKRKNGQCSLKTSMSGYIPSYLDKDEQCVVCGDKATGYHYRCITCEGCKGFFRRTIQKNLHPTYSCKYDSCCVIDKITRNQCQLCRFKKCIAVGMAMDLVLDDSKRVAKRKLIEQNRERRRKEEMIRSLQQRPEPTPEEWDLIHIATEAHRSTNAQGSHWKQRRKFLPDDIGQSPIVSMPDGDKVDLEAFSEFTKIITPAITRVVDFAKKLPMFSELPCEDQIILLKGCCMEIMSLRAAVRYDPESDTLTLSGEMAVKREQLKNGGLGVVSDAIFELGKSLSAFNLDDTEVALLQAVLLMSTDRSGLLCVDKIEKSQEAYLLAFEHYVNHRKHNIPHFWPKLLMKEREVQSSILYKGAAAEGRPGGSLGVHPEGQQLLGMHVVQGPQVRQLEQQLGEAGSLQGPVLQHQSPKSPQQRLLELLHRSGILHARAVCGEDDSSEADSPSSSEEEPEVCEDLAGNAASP
Sequence of Peroxisome proliferator-activated receptor gamma (Homo sapiens) (P37231 whole entry, looked up, the tested form may be a part): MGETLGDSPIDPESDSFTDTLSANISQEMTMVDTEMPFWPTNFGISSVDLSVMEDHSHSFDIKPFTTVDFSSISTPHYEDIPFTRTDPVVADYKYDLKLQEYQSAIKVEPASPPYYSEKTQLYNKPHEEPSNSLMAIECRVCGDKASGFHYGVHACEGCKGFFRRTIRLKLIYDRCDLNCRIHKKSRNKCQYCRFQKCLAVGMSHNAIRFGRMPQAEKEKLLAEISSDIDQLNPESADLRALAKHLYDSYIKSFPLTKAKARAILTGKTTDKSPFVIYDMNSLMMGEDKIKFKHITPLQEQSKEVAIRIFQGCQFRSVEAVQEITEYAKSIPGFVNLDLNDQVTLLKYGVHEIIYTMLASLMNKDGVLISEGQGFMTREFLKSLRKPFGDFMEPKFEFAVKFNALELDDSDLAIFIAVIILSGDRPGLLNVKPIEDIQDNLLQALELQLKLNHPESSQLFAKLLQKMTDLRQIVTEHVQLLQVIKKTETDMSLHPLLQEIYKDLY
Sequence of Retinoic acid receptor RXR-alpha (Homo sapiens) (P19793 whole entry, looked up, the tested form may be a part): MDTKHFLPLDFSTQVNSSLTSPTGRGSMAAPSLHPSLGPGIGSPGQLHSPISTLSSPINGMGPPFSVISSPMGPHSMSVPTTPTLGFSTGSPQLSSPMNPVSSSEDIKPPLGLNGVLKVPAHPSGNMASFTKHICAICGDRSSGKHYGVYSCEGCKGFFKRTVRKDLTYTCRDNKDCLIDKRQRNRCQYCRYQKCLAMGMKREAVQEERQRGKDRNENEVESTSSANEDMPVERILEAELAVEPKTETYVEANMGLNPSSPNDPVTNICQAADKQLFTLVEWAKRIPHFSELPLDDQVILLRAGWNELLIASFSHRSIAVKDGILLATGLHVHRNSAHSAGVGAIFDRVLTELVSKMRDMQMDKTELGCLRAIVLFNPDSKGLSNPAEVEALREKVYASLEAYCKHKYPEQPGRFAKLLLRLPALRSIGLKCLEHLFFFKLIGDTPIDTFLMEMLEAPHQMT
Sequence of human Peroxisome Proliferator-activated Receptor alpha (PPARa), PPARA (gene 5465) (Q07869 whole entry, looked up, the tested form may be a part): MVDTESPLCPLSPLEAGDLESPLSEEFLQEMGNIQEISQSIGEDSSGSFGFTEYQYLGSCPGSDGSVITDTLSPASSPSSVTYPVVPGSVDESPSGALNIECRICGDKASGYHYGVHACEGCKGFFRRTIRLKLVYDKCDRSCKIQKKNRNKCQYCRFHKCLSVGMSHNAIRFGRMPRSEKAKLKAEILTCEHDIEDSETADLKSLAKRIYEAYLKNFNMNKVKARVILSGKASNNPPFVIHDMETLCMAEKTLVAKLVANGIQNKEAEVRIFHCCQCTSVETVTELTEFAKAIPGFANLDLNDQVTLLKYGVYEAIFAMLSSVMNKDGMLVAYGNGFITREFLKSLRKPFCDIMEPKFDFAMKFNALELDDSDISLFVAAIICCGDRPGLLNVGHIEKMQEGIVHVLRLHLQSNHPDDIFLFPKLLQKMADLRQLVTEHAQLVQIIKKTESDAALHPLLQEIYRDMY
Sequence of human RAR-related Orphan Receptor gamma (RORg), RORC (gene 6097) (P51449 whole entry, looked up, the tested form may be a part): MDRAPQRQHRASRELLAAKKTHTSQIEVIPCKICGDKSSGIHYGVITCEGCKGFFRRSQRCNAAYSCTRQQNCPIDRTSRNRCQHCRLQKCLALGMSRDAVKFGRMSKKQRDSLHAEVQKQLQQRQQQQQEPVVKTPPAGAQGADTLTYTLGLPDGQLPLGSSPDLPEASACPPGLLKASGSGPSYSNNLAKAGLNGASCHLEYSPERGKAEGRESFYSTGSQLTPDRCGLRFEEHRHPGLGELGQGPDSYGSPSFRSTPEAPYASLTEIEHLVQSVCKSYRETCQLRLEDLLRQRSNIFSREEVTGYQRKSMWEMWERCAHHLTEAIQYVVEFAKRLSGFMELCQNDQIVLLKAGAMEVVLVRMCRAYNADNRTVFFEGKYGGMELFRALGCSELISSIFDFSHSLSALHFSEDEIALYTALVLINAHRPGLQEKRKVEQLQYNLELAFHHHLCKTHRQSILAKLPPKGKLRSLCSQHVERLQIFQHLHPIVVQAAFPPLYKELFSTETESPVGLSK
Sequence of human RAR-related Orphan Receptor beta (RORb), RORB (gene 6096) (Q92753 whole entry, looked up, the tested form may be a part): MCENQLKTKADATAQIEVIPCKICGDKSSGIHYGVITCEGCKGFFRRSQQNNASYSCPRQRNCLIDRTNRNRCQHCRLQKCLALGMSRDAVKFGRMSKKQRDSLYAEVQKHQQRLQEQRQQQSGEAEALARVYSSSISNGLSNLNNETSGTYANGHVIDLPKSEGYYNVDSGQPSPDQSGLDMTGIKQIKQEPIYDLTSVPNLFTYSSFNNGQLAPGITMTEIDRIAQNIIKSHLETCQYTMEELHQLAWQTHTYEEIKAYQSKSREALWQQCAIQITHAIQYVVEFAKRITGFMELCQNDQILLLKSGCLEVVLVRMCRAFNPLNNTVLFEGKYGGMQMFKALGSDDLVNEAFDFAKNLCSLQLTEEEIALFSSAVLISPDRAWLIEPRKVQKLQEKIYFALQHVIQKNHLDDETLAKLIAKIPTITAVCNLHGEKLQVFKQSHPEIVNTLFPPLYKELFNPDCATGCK
Sequence of E-selectin (Homo sapiens) (P16581 whole entry, looked up): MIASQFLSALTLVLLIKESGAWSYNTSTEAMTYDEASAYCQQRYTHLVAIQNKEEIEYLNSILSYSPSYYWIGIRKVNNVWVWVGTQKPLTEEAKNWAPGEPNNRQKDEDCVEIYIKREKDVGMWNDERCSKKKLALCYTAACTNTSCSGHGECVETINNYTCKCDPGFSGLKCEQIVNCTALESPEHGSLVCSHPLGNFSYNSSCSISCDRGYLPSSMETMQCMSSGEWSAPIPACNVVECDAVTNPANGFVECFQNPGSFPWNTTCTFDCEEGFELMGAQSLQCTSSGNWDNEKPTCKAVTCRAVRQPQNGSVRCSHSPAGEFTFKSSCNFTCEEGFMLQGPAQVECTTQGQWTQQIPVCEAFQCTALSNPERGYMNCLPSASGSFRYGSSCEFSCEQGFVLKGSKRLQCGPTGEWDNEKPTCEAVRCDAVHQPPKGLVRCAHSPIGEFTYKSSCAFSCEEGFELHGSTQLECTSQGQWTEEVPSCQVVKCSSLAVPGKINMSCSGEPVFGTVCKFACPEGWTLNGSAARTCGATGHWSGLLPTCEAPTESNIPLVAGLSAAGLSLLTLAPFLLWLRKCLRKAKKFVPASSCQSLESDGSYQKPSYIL
Sequence of human Retinoic Acid Receptor beta (RARb), RARB (gene 5915) (P10826 whole entry, looked up, the tested form may be a part): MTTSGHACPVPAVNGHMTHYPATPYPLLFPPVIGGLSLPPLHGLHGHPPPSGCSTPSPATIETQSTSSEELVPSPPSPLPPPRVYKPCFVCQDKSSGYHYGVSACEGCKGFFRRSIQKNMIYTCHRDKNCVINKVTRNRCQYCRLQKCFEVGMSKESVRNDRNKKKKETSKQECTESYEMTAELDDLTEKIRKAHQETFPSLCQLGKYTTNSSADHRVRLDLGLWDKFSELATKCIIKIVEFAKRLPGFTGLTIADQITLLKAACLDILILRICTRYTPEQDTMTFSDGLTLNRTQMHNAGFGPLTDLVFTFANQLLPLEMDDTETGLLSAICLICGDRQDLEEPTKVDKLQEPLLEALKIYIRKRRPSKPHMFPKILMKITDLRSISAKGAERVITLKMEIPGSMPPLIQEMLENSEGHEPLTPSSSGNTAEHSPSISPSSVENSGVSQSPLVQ

Take `C=C[Si](OCC)(OCC)OCC`: the call in experiment [1], in experiment [2], in [3], in [5], in experiment [6] and in experiment [7] was inactive. Further, the result in experiment [8], in [9], in experiment [10], in [11], in experiment [12] and in experiment [13] was inactive. The AC50 in experiment [4] is 2.2 µM (active).
As to `O=C(O)COCCN1CCN(C(c2ccccc2)c2ccc(Cl)cc2)CC1` (configuration not stated), the outcome in experiment [1], in experiment [14], in experiment [4] and in experiment [15] was inactive.
Regarding `CCCCCCCCCC=O`, the half-maximal activity concentration (AC50) is 29.6 µM (active) in experiment [1], 45.4 µM (active) in experiment [16], 59 µM (active) in experiment [7] and 32.3 µM (active) in experiment [12]. Besides, the result in experiment [2], in [3], in experiment [6], in experiment [8], in experiment [9] and in experiment [10] was inactive. Also, the result in experiment [11] and in [13] was inactive.
For the compound `CC(C)=CCCC(C)=CCCC(C)=CCO`, the compound was called inactive in [1] and in experiment [17]. The AC50 was 39.9 µM (active) in experiment [16], 10.2 µM (active) in experiment [4], 100 µM (active) in [6] and 28.1 µM (active) in experiment [7].
As for `C=C(C)C(=O)Nc1ccc(Cl)c(Cl)c1`, the call in experiment [1], in experiment [18], in experiment [6] and in experiment [15] was inactive. The half-maximal activity concentration (AC50) is 18.4 µM (active) in [16], 7.08 µM (active) in experiment [4] and 41 µM (active) in experiment [7].
In the case of `CSc1nnc(C(C)(C)C)c(=O)[nH]1`, the call in [1], in experiment [16], in experiment [4], in experiment [5] and in experiment [6] was inactive.
As for `C/C=C(\C)C(=O)OCc1ccccc1`, the compound was classed as inactive in [1], in [16], in [4], in [5], in experiment [6] and in [7]. Also, the outcome in [15] was inactive.
As for `CCCC(C)C=O` (configuration not stated), the result in [1], in experiment [16], in experiment [4], in experiment [18], in [5] and in [6] was inactive. For the same compound, the outcome in [7] was inactive.
For `CC(C)C[C@H]1C(=O)N2CCC[C@H]2[C@]2(O)O[C@](NC(=O)[C@@H]3C=C4c5cccc6[nH]c(Br)c(c56)C[C@H]4N(C)C3)(C(C)C)C(=O)N12`, the call in experiment [1], in [17], in experiment [16], in [19] and in experiment [5] was inactive. In addition, the AC50 in experiment [4] was 0.505 µM (active).
